Shown are actives, neighbours in structure and some others; about 7.1% of the full set was active somewhere.
ELG1 genotox: inducers of genotoxicity in HEK293T ELG1-luciferase cells. hit rate 1.3% among 330,000. Potency, µM (highest dose often 46 µM), for the others: at the highest dose activity change, positive = activation, hits mostly activators. HEK293T ELG1-luciferase reporter, luminescence, 16 h. AID 504466; also: % of control where 0% means no effect; nearly all actives have a fitted effect of over 60% in size
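Reporter readout depends on ELG1 protein level, which increases with genetic stress. After 16 hr compound exposure at 37 °C, luciferase activity was quantified using ONE-Glo.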
SW480 rereplic: inducers of DNA re-replication in SW480 colon cancer cells; SW480 DNA re-replication, Hoechst DNA content imaging, 48 h; Potency, µM (titrated, usually from 46.1 µM), inactives show top-dose re-replication activation, hits mostly activators; hit rate 1.8% among 340,000; AID 624297; also: % of control where 0% means no effect; nearly all actives have a fitted effect of over 55% in size
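Treated cells incubate 48 hr (37 C, 5% CO2), are stained 40 min with Hoechst, and nuclear fluorescence is enumerated; a rise in nuclei with high DNA signal marks re-replication.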
p53 reactivator: mutant p53 re-activation in reporter cells; AID 504706; H1299 p53-A138V BP100-luciferase reporter, luminescence, 24 h; Potency, µM (highest dose often 92.2 µM), inactives show at the highest dose activity change, positive = activation, hits mostly activators; hit rate 0.063% among 320,000; also: % of control where 0% means no effect; nearly all actives have a fitted effect of over 45% in size
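H1299 (p53-null), stable ts p53-A138V + BP100-Luc; 1000 cells/well, Opti-MEM/10% FBS; cpd 4 pt, 1:5; 24 h, 37 deg C, 5% CO2; detection reagent 10 min RT; luminescence.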
A-T KAP1 phos: candidate therapy for ataxia-telangiectasia | Potency, µM (series often up to 57.5 µM), for inactives: at the top dose activation, most hits filed as activators | F2112 A-T fibroblasts, KAP-1 phosphorylation AlphaLISA; neocarzinostatin DNA damage 30 min before lysis | hit rate 0.19% among 320,000; also: % of control where 0% means no effect; nearly all actives have a fitted effect of over 45% in size
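hTERT-immortalized A-T patient fibroblasts (F2112), 500 cells/well in OPTI-MEM, 1% FBS, got compounds for 60 min, then NCS for 30 min at 37C. Lysates were then assayed for phospho-KAP-1 by AlphaLISA (anti-pKAP1 donor, anti-KAP1 acceptor beads), 6 hr at 25C.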
ELG1 DNA repair: ELG1-dependent DNA repair inhibition; HEK293T ELG1-luciferase reporter, luminescence, 16 h; DNA damage induced by 5-fluorouridine; Potency, µM (titrated, usually from 46.1 µM), for inactives: at the highest dose activity change, negative = inhibition, usual class: inhibitors; hit rate 2.3% among 330,000; AID 504467; also: % is scaled to controls: 0 for no effect and ±100 for the full control effect; nearly all actives have a fitted effect of over 55% in size
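Cells (2,000 per well) received 5-fluorouridine plus test compound or DMSO and were incubated 16 hr at 37 °C, 5% CO2. Luciferase activity was read by luminescence 30 min after ONE-Glo addition; signal suppression marked inhibition of damage-induced ELG1 function.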
MCF10A rerep: induces DNA re-replication in MCF 10a normal breast cells. hit rate 2.9% among 350,000. MCF 10A DNA re-replication, Hoechst nuclear intensity, 48 h. Potency, µM (highest dose often 46.1 µM), inactives show top-dose activity, positive = re-replication, most hits filed as activators. AID 624296; also: % of control where 0% means no effect; nearly all actives have a fitted effect of over 50% in size
An asterisk follows results filed as active; ? = inconclusive; . = no result shown; [ ] = another dose, or the depositor's remark. Calls follow the shape of the dose curve; as a rule, active = well fitted curve in the direction sought with a large enough effect; inconclusive = small, poorly fitted or top-dose-only effect, or another doubt; inactive = no such curve, though single readings can be large; an effect the other way counts as inactive or inconclusive. Potency is read from the fitted curve at half-maximal effect.

SMILES	ELG1 genotox	SW480 rereplic	p53 reactivator	A-T KAP1 phos	ELG1 DNA repair	MCF10A rerep
CCOCCCNC(=O)CN1C(=O)/C(=C/c2ccccc2)Sc2ccccc21	-6.1%	-0.8%	-13.8%	11.3%	?	0.0%
Cc1cc(=O)[nH]c(SCC(=O)Nc2nc3ccccc3s2)n1	-0.1%	?	13.7%	-5.5%	6.5%	0.581µM*
CC(=O)OCC(=O)Nc1ccc([N+](=O)[O-])cc1Cl	-5.7%	1.1%	7.7%	1.1%	16.6%	-1.4%
Cc1cc2cc(CN(Cc3ccco3)C(=S)NCC3CCCO3)c(=O)[nH]c2cc1C (configuration not stated)	-2.5%	13.5%	-7.6%	0.9%	?	3.1%
Cc1ccc([C@@H]2CC=C(C(=O)O)[C@H](c3cccc(F)c3)N2S(=O)(=O)c2ccccc2C)cc1	-1.1%	-31.3%	-2.6%	12.9%	7.8%	-27.6%
O=C(O)c1cc(-c2ccc(N3CCOCC3)cc2)nn1-c1ccc(F)cc1F	5.4%	-1.0%	33.1%	1.4%	?	-1.8%
Nc1c(C(=O)NC2CCCC2)c2nc3ccccc3nc2n1/N=C/c1cccnc1	.	?	.	.	.	4.11µM*
COc1ccc(-n2c(COc3cccc4cccnc34)nnc2SCC(=O)O)cc1	2.2%	-21.0%	1.5%	-4.1%	7.6%	-3.0%
COc1cc(Nc2cccc[n+]2C)cc(OC)c1OC	-1.6%	-8.2%	3.3%	2.4%	11.9%	-10.4%
O=S(=O)(c1ccc2nc(-c3ccccc3)[nH]c2c1)N1CCN(c2ccc(Cl)cc2)CC1	11.4%	?	-13.1%	-3.0%	?	16.4µM*
O=S(=O)(c1ccc(Br)cc1)c1nc(-c2ccccc2)oc1NCCN1CCOCC1	-2.5%	18.2%	-5.1%	1.8%	-24.5%	18.6%
COc1cc(OC)cc(C(=O)N2CC(=O)Nc3ccccc32)c1	?	3.26µM*	.	1.6%	?	1.46µM*
Cc1ccc(C)c(S(=O)(=O)Nc2ccccc2C(=O)Nc2cc(C)on2)c1	-6.6%	?	1.2%	17.3%	25.9µM*	?
COc1ccccc1N(CC(=O)Nc1ccccc1C(F)(F)F)S(=O)(=O)c1cccs1	1.3%	-1.2%	-10.0%	-5.2%	-18.1%	10.7%
CC(C)OCCCNC(=O)c1c(N)n(/N=C/c2cccs2)c2nc3ccccc3nc12	-7.0%	?	-1.9%	0.1%	-15.8%	8.2µM*
CCc1cc2c(C)cc(=O)oc2cc1OC(=O)C1CCCN1C(=O)OC(C)(C)C (configuration not stated)	6.8%	18.4µM*	7.7%	1.5%	1.2%	10.9%
Fc1ccc(C2NC(=S)NC3=C2N2CCC3CC2)cc1 (configuration not stated)	1.3%	1.7%	-2.7%	3.2%	-9.7%	13µM*
COc1ccc(C2CC(c3ccccc3)=NN2c2ccccc2)c(C(=O)O)c1OC (configuration not stated)	0.7%	?	-5.8%	?	-2.9%	18.4µM*
COc1cc(O)c(CC=C(C)C)c(O)c1C(=O)CCc1ccc(O)cc1	9.2%	?	16.8%	0.0%	14.1%	6.51µM*
O=C(O)c1cc(-c2ccc3c(c2)OCO3)nc2ccccc12	4.4%	-3.0%	9.4%	4.1%	?	9.7%
Cc1ccc(NC(=O)CCC(=O)N2CCN(S(=O)(=O)c3ccc(C)cc3)CC2)cc1	3.4%	?	-0.2%	0.2%	2.4%	-2.9%
O=[N+]([O-])c1ccc(Cl)cc1C=NNc1ccccn1	.	-0.3%	.	.	.	-6.8%
O=C1c2ccccc2C(=O)c2c1cccc2N1CCCC1	-0.2%	-19.5%	2.9%	-14.0%	20.4%	-0.7%
COc1ccc(S(=O)(=O)N(Cc2ccccc2)Cc2nc3ccccc3c(=O)[nH]2)cc1	-4.3%	-2.1%	-3.3%	-0.2%	?	14.6%
COc1ccc(S(=O)(=O)N(CC(C)C)C2CCS(=O)(=O)C2)cc1OC (configuration not stated)	-0.2%	1.6%	-0.4%	5.0%	2.3%	?
SMILES	ELG1 genotox	SW480 rereplic	p53 reactivator	A-T KAP1 phos	ELG1 DNA repair	MCF10A rerep
CCOC(=O)c1cc2ccc(OC(=O)c3ccco3)cc2oc1=O	7.6%	29.6%	-3.8%	7.8%	19.3%	3.26µM*
CN(Cc1cccc(Cl)c1Cl)CC(O)COc1ccccc1 (configuration not stated)	-0.6%	-3.3%	13.2%	8.7%	-0.9%	0.3%
Cc1ccc(CCNC(=O)C2CCN(S(=O)(=O)c3ccc4c(c3)NC(=O)CO4)CC2)cc1	0.6%	-5.7%	-4.4%	-1.2%	-4.4%	15.3%
O=C(Nc1cccnc1Cl)c1ccc(Cl)c([N+](=O)[O-])c1	0.8%	23.1µM*	-10.6%	1.5%	-17.4%	14.7%
COc1ccccc1/C=C/c1nc(S(=O)(=O)c2ccccc2)c(N2CCC(C(N)=O)CC2)o1	3.6%[9.26 µM]	18.4µM*	-18.9%	13.9%	?	?
N#C[C@H]1[C@H](c2ccccc2)[C@](C#N)(C(=O)c2ccccc2)[C@@H]2C=Cc3ccccc3N21	2.4%	.	-10.6%	15.8µM*	12.6µM*	.
COc1ccc(NC(=O)/C(Cl)=C(/Cl)S(=O)Cc2ccccc2)cn1 (configuration not stated)	-35.4%	?	-15.3%	-10.1%	8.2µM*	?
CC(C)n1nc(C(=O)OCC(=O)N2CC(=O)Nc3ccccc32)c2ccccc2c1=O	-1.2%	-2.1%	0.4%	4.3%	1.3%	-7.0%
COc1cccc(-c2ncc3ccccc3c2COC(=O)c2ccc(Br)cc2)c1	-2.4%	-14.9%[9.22 µM]	-7.8%	3.6%	?	-0.5%
Cc1ccc(NS(=O)(=O)c2ccc(NS(=O)(=O)c3cccs3)cc2)cc1	-4.6%	1.0%	0.2%	2.9%	3.1%	?
CCn1nc(C(=O)NCCc2ccc3c(c2)OCCO3)c2ccccc2c1=O	-0.6%	24.8%	1.2%	13.0%	-22.4%	17.4%
COc1ccc2c(C#N)c3ccccn3c2c1	-14.4%	?	10.3%	16.3%	?	23.1µM*
COCCOC(=O)c1c(C)nc(SCC(=O)Nc2ccc(OC)cc2)c(C#N)c1-c1ccco1	-1.2%	?	1.3%	.	23.1µM*	-2.2%
CC(=O)c1ccc(NC(=O)CC2Nc3cccc4cccc(c34)NC2=O)cc1 (configuration not stated)	-10.4%	-6.4%	-4.4%	-2.8%	20.6µM*	23.5%
C=CCN1C(=O)C2C(C(=O)NC3CCCC3)C3(C)C=CC2(O3)C1C(=O)NC1CCCC1 (configuration not stated)	-0.7%	-12.4%	6.7%	-0.1%	17.2%	-0.1%
Cc1ccc(S(=O)(=O)NC(=NC(C)C)c2ccccc2)cc1	0.3%	?	-0.5%	-1.1%[11.5 µM]	3.2%	0.517µM*

High-throughput results from PubChem.
